# Activity calls are given as the source filed them.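 How the source made its calls: active means compound that raised the calcium level needed for half-maximal fiber tension by more than 10% versus solvent alone; inactive means the rest.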
# Experiment: calcium desensitizers of cardiac fiber tension, late-stage follow-up, mechanism study for cardiac RTF inhibitor project, permeabilized porcine cardiac fibers, force transducer, powder samples (AID 602245)
# Conditions: pig permeabilized cardiac fiber tension, pCa50 shift, at 10 µM; delta pCa50: measured here: shift in calcium sensitivity, stronger effect = lower value; fold change of Ca2+ KD: stronger effect = higher value; maximal force change: measured here: effect on maximal fiber force
smiles,measurement,value
NCCCCCCNS(=O)(=O)c1cccc2c(Cl)cccc12,delta pCa50,-0.116
same,fold change of Ca2+ KD,1.31 (active)
same,maximal force change,-4.5%
